High-throughput results from PubChem.
NS3h inh CB: HCV NS3 helicase inhibitors, primary screen, biochemical, fluorescence polarization, ChemBridge library; Hepatitis C virus NS3 helicase; NS3h Cy5-dT15 DNA binding; inhibition, % at 100 µM; 1.6% of 16,000 active; AID 687043, 2013;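 active means inhibition above the average over every tested compound plus 3 SD, cut at about 40% in these data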
Cy5 interf NS3h: Cy5 fluorescence quenchers or enhancers, artefact control for HCV NS3 helicase inhibitor project, biochemical, ChemBridge library, Cy5 readout; AID 720488, 2013; 6% of 16,000 active; Cy5-dT15 DNA with NS3h, fluorescence interference; actives lie on both sides; signal over control mean, under 1 quenches; fluorescence interference ratio at 100 µM;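 active means compound fluorescence over control fluorescence at most 0.8, a quencher, or at least a set upper limit, an enhancer; inactive means ratio between 0.8 and the set upper limit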
The depositor's hits bear a star. The list is not random: actives were taken first. Their share in the collection is about 6.9%.

SMILES	NS3h inh CB	Cy5 interf NS3h
CCCc1ccc(OCc2nnc(NC(=O)Nc3cccc(Cl)c3)s2)cc1	-2.6	1.13
O=[N+]([O-])c1cccc(C2=Nn3c(Cc4ccccc4)nnc3SC2)c1	9.1	0.993
COc1ccc(Cl)cc1C(=O)N(Cc1ccccc1)C(C)C	10.0	0.973
CC1(C)CC(=O)C2=C(C1)Nc1ccccc1NC2c1cccc2ccccc12 (stereo unspecified)	-3.0	1.07
COC(=O)c1c(NC(=O)Nc2ccc(Cl)c(Cl)c2)sc2c1CCC2	-7.3	1.2*
O=[N+]([O-])c1cccc(-c2ccc(CO)o2)c1	-2.8	0.951
O=C(O)CN1C(=O)c2cccc3c(I)cc(Br)c1c23	22.1	1.06
CC(C)(C)c1ccc(C(CC(=O)c2ccc(Br)cc2)S(=O)(=O)c2ccccc2)cc1 (stereo unspecified)	18.0	0.539*
COc1ccc(OC)c(/C=C2/C(=O)N(c3ccc([N+](=O)[O-])cc3)N=C2c2ccccc2)c1	13.5	1.04
COc1ccc(C(=O)Nc2ccc(C(=O)O)cc2)cc1	-3.1	1.22*
Cc1ccc(C(=O)c2cccc(N3C(=O)c4ccccc4C3=O)c2)cc1C	1.3	1.07
COc1ccc(-c2n[nH]c(=S)o2)cc1	-0.7	1.02
COCC(COCCCN=C1NS(=O)(=O)c2ccccc21)OC (stereo unspecified)	1.3	1.06
COc1cc(/C=C2\C(=O)NC(=O)N(c3cc(C)cc(C)c3)C2=O)cc(OC)c1O	7.9	1.06
C/C(=N/N1CCN(Cc2ccc(C)cc2)CC1)c1ccncc1	0.9	1.03
O=C(NCC1CCCO1)C(=O)Nc1ccc(F)cc1 (stereo unspecified)	1.8	1.03
CC(NC(=O)c1cc2nc(-c3ccco3)cc(C(F)(F)F)n2n1)C1CC2CCC1C2 (stereo unspecified)	19.5	0.699*
CCOC(=O)c1c(NC(=S)Nc2ccc(OC)cc2)sc2c1CCCCC2	5.7	1.11
CCCCNC(=O)/C(=C/c1ccc(C)o1)NC(=O)c1ccccc1	16.8	0.66*
COc1ccc(C2Nc3ccc4ccccc4c3C3=C2C(=O)CC(C)(C)C3)cc1[N+](=O)[O-] (stereo unspecified)	8.7	0.97
O=C(NC(c1ccccc1)c1ccccc1)C(=O)c1c[nH]c2ccccc12	15.2	0.655*
COc1cc(OC)cc(C(=O)Nc2c(C)cc(Br)cc2C)c1	6.2	0.932
CC1=CC(C)(C)N(C)C(=S)N1c1ccccc1	-4.5	0.965
COc1ccc(S(=O)(=O)Nc2cc(C)ccc2OC)cc1Br	11.5	1.03
CCOC(=O)CC(O)(c1ccccc1)C(F)(F)C(F)F (stereo unspecified)	7.7	0.749*
SMILES	NS3h inh CB	Cy5 interf NS3h
CN(C)c1ccc(/C=C2\C(=O)c3cccc([N+](=O)[O-])c3C2=O)cc1	48.9*	0.941
Cc1ccc(N2C(=O)CC(NCc3cccc(Cl)c3)C2=O)cc1 (stereo unspecified)	-0.3	1.11
CCN(CC)c1ccc(NC(=O)c2cc([N+](=O)[O-])ccc2Cl)cc1	11.4	1.01
Cc1cccc(N(CC(O)CN(Cc2ccccc2)Cc2ccccc2)S(=O)(=O)c2ccccc2)c1 (stereo unspecified)	20.7	0.705*
Cc1ccc(S(=O)(=O)Nc2ccccc2-c2ccccc2)cc1[N+](=O)[O-]	9.4	1.09
O=C(Nc1ccc(SC(F)F)cc1)/C(=C/c1ccc(Cl)cc1)NC(=O)c1ccccc1	7.0	1.02
COc1ccc(OC)c(C2C(=C(O)c3ccccc3)C(=O)C(=O)N2c2cccc(Cl)c2)c1 (stereo unspecified)	-0.7	0.963
N/C(Cc1ccc([N+](=O)[O-])cc1)=N/OC(=O)c1cccc(I)c1	13.6	1.14
CCOc1ccc(-c2cc(C)n3nc(C(=O)Nc4cc(OC)c(Cl)cc4OC)cc3n2)cc1	-9.1	1.08
COc1ccc(NC(=O)COc2cccc3ccccc23)cc1	15.9	0.767*
C=CCN1C(=O)/C(=C\c2ccccc2OCc2cccc3ccccc23)SC1=S	3.4	1.14
O=C1NC(=O)N(c2ccc(Cl)cc2)C(=O)/C1=C\c1cccc(O)c1	-1.9	0.99
CC(C)CSc1nnc(-c2ccc(Br)cc2)o1	12.3	0.833
O=C(c1ccccc1[N+](=O)[O-])N1CCN(C/C=C/c2ccccc2)CC1	-11.5	0.937
O=C(c1cc(Cl)ccc1Cl)N(Cc1ccccc1)c1ccccn1	7.7	0.617*
COc1cc(NC(=O)c2cc3nc(-c4ccc5c(c4)OCO5)cc(C(F)(F)F)n3n2)c(OC)cc1Cl	10.0	1.11
COc1cccc(C2C(C(=O)Nc3ccccc3)=C(C)N=c3s/c(=C\c4ccc(N(C)C)o4)c(=O)n32)c1 (stereo unspecified)	1.5	1.03
O=C1NC(=O)N(c2ccccc2)C(=O)/C1=C\c1ccc(-c2ccc([N+](=O)[O-])cc2Cl)o1	-3.4	0.817
CCOC(=O)Cc1cc(-c2ccccc2)nc2ccc3ccccc3c12	2.5	1.02
O=C1/C(=C/C=C/c2ccccc2)SC(=S)N1c1cccc(C(F)(F)F)c1	16.8	0.75*
O=C(Cc1ccc(Br)cc1)Nc1ccccc1	3.6	0.999
O=C(COc1ccccc1[N+](=O)[O-])Nc1ccc2oc(-c3cc(Br)ccc3Cl)nc2c1	-18.5	1.2*
COc1cccc(C(=O)Nc2ccc3oc(-c4ccc(F)cc4Cl)nc3c2)c1	-16.2	1.07
O=C(Nc1cccc2ccccc12)c1cccc(I)c1	18.8	0.906
O=C(O)C(Cc1ccccc1)N1C(=O)/C(=C/C(Cl)=C/c2ccc([N+](=O)[O-])cc2)SC1=S (stereo unspecified)	-1.9	0.782*
SMILES	NS3h inh CB	Cy5 interf NS3h
CC1(C)CC(=O)C2=C(C1)c1c(ccc3ccccc13)NC2c1ccccc1F (stereo unspecified)	21.3	0.747*
CC(C)Oc1nnc(-c2ccccc2)c2ccccc12	7.4	1.05
NC(=O)c1ccc(NS(=O)(=O)c2ccc(F)cc2)cc1	6.3	1.16
O=C(Cc1ccccc1)NC(c1ccco1)c1c(O)ccc2ccccc12 (stereo unspecified)	5.0	0.589*
O=C(Nc1ccc(N2CCOCC2)cc1)c1cccc(Cl)c1Cl	19.5	0.672*
O=C(Nc1cccc(C(F)(F)F)c1)c1nn2c(c1Cl)NC(c1ccccc1)CC2C(F)(F)F (stereo unspecified)	4.7	1.01
O=C1NN=C2C3CCC4CC12CC1(C3)C(=O)NN=C41	6.0	0.736*
CC(C)NC(=O)CN(c1cccc(Cl)c1)S(C)(=O)=O	24.1	1.01
O=C(CSc1nc2ccc([N+](=O)[O-])cc2[nH]1)c1ccc2ccccc2c1	0.7	0.87
CN=C(NOCc1ccccc1)c1nonc1N	-6.1	0.924
COc1ccc2occ(C(=O)c3ccc([N+](=O)[O-])cc3)c2c1	4.7	1.05
O=C(NCCCO)/C(=C/c1ccc(-c2cccc([N+](=O)[O-])c2)o1)NC(=O)c1ccccc1	8.8	0.789*
CCc1ccccc1N1C(=O)/C(=C/c2cc(C)n(-c3cccnc3)c2C)C(=O)NC1=S	6.3	1.23*
Cc1ccc(OCC(N)=O)c(Br)c1	-13.0	1.05
COc1cc(Br)c(/C=C/c2[nH]c(=O)[nH]c(=O)c2[N+](=O)[O-])cc1OC	4.5	0.919
